Only a selection was taken, and hits are over-represented in it overall.
ALOX12 inh: inhibitors of human 12S-lipoxygenase ALOX12 | 1.1% of 580,000 active | purified 12hLO, xylenol orange hydroperoxide absorbance | Potency, µM (highest dose often 108 µM), inactives show top-dose activity change, negative = inhibition, hits mostly inhibitors; note: potency is the fitted concentration of half-maximal effect
Target sequence (P18054 whole entry, looked up): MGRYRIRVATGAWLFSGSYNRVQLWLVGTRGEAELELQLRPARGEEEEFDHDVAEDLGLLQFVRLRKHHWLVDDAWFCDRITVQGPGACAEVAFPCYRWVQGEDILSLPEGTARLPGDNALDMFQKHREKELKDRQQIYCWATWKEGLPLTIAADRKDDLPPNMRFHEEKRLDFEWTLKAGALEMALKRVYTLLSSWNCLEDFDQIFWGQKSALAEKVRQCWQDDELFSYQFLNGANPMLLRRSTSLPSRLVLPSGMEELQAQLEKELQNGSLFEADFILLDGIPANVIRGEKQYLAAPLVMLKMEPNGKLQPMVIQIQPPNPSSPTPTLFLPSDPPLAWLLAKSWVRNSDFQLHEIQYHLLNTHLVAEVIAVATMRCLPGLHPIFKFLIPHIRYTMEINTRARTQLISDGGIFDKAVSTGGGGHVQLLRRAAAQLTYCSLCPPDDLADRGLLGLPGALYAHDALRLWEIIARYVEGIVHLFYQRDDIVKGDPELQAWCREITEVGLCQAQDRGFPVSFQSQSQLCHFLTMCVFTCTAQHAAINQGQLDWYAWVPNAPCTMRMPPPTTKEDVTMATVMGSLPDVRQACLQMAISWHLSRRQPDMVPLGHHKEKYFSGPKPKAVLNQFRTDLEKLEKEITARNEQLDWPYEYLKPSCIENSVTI
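Hydroperoxide product was detected by ferrous iron/xylenol orange as the 573 to 405 nm absorbance ratio. Arachidonic acid at 40 uM (final) was turned over for 30 min at room temperature by 150 nM human 12hLO, pH 7.0 Hepes buffer, after 15 min compound preincubation.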
TDP1 cell noCPT: qHTS for Inhibitors of human tyrosyl-DNA phosphodiesterase 1 (TDP1): qHTS in cells in absence of CPT | DT40 Tdp1-/- hTDP1 cells, no CPT, ATP luminescence, 48 h | Potency, µM (top dose mostly 46.2 µM), inactives show top-dose activity change, negative = growth inhibition, hits mostly inhibitors | 15% of 420,000 active | AID 686978, 2013; note: potency is the fitted concentration of half-maximal effect; nearly all actives have a fitted effect of over 55% in size
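Luminescent ATP content (CellTiter-Glo) served as the growth readout. Knockout chicken DT40 cells expressing human TDP1 were exposed to compounds without camptothecin for a minimum 48 hr at 37 °C.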
HT1080 IDH1KD tx: HT-1080 IDH1 knockdown cell toxicity (counter line); HT-1080 IDH1 knockdown viability, ATP luminescence, 48 h; Potency, µM (series often up to 46.1 µM), without a hit: at the highest dose activity, negative = toxicity, hits mostly cytotoxic; 2% of 360,000 active; AID 686971;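 note: potency is the fitted concentration of half-maximal effect; 0% = DMSO wells and -100% = cell-free medium wells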
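Using the IDH1-knockdown HT-1080 line run in the same batch and compound series as the NT line, viability after 48 h at 37 °C was determined by CellTiter-Glo luminescence and expressed as % activity.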
HT1080NT lethal: kills 2HG-producing HT-1080-NT fibrosarcoma cells | Potency, µM (top dose mostly 46.1 µM), without a hit: top-dose activity, negative = less viability, most hits filed as cytotoxic | AID 686970 | HT-1080-NT fibrosarcoma viability, CellTiter-Glo ATP luminescence, 48 h | 1.6% of 360,000 active;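 note: NT is the 2HG producing partner of a matched IDH1 knockdown line; potency is the fitted concentration of half-maximal effect; 0% = DMSO-treated cells and -100% = media-only wells without cells; nearly all actives have a fitted effect of over 55% in size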
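Toxicity toward the 2HG-producing NT line was scored as %Activity, normalised to DMSO and no-cell wells, from CellTiter-Glo luminescence after 48 hours' treatment.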
TDP1 cell CPT: growth inhibition of DT40 Tdp1-/-;hTDP1 cells with camptothecin (screen for TDP1 inhibitors) | chicken DT40 Tdp1-/-;hTDP1 cells + 20 nM CPT, ATP luminescence, 48 h | Potency, µM (series often up to 46.2 µM), for the others: at the highest dose activity change, negative = growth inhibition, most hits filed as inhibitors | 12% of 420,000 active | AID 686979; note: potency is the fitted concentration of half-maximal effect; nearly all actives have a fitted effect of over 55% in size
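Chicken DT40 Tdp1-/- cells stably complemented with human TDP1 were seeded at 400 cells/well in medium containing 20 nM camptothecin, exposed to pin-transferred compounds, and grown at 37 °C for at least 48 hr. Viability was read as ATP luminescence.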
IL1B secr inh: inflammasome signaling inhibition, IL-1 beta readout; THP-1 LPS/ATP IL-1B secretion, AlphaLISA, 16 h; stronger effect = lower value; 4.7% of 360,000 active; activity change, % at 57.5 µM; AID 743279; in the data active = activity change below about -50%; inconclusive = mostly about -30% to -49%
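Secreted IL-1B measured by AlphaLISA bead assay after 16 h compound exposure of THP-1 cells; compounds (final up to 57.5 uM) added 1 h before LPS (250 ng/mL) and ATP (1.25 mM) stimulation; lower signal means less secretion.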
* hit, by the source's call; ? = inconclusive; / = not tested or not shown; [ ] = another dose, or the depositor's remark. Unless noted, calls come from the whole dose curve; as a rule, active = well fitted curve in the direction sought with a large enough effect; inconclusive = small, poorly fitted or top-dose-only effect, or another doubt; inactive = no such curve, though single readings can be large; an effect the other way counts as inactive or inconclusive. Unless noted, % is set by controls: 0 for no effect and ±100 for the full control effect.

SMILES | ALOX12 inh | TDP1 cell noCPT | HT1080 IDH1KD tx | HT1080NT lethal | TDP1 cell CPT | IL1B secr inh
CN(C)S(=O)(=O)c1cccc(C(=O)N2CCCCC2C(=O)O)c1 (stereo not drawn) | -17% | / | / | / | / | /
O=[S+]([O-])(Nc1nncs1)c1ccc2c(c1)OCCN(Cc1nccs1)C2 | 3%[176 µM] | / | / | / | / | /
CCOC(=O)c1ccc(NC(=O)c2c(NC(=O)CCC(=O)O)sc3c2CCCCC3)cc1 | 20µM* | 29µM* | 11% | 6% | 0% | -17
C=CCn1c(=O)c2ccccc2n2c(SCc3c(C(=O)OCC)oc4ccccc34)nnc12 | 8% | ? | -2% | -5% | ? | 37
CCc1nc2c(c(-c3ccc(O)cc3)n1)CN(Cc1ccccc1)CCC2 | 15% | / | / | / | / | /
O=[N+]([O-])c1ccc(Oc2ccc(Oc3ccc(C(F)(F)F)cn3)cc2)nc1 | 0% | 26µM* | -5% | -1% | ? | ?
Cc1nc(-c2ccccc2)sc1-c1ccc(SCC(=O)Nc2cccc(C(F)(F)F)c2)nn1 | -21% | -23% | / | / | ? | /
COc1cc2cc(CN(CCN3CCCC3)C(=O)Nc3ccc(F)cc3)c(=O)[nH]c2cc1OC | -10% | ? | 1% | -2% | ? | ?
Cc1ccc(CNc2ccc(O)cc2)s1 | 200% | / | / | / | / | /
CCN(CC(=O)Nc1cccc(OC)c1)C(=O)C1CC(=O)N(Cc2ccccc2Cl)C1 (stereo not drawn) | -4% | -19% | -7% | -5% | -16% | -19
Cc1ccc(C(=O)N2CCN(c3ncnc4c3cnn4-c3ccccc3)CC2)cc1 | 0% | / | / | / | / | /
COc1ccc(N(Cc2cccs2)C(=O)COc2ccc(C(C)C)cc2)cc1 | -18% | 21µM* | / | / | 23µM* | /
COCCn1c(C)cnc1CCNC(=O)CC(C)C | 34% | / | / | / | / | /
CCCCCNC(=O)c1nc(-c2c(F)cccc2F)oc1-c1ccccc1 | 2% | 21µM* | -6% | -11% | ? | -15
COC(=O)c1ccccc1NC(=O)C1CCCN(S(=O)(=O)c2ccccc2)C1 (stereo not drawn) | 1% | ? | ? | 3% | ? | -5
O=C(Nc1ccc(F)cc1F)N[C@H]1C[C@H]2C(=O)NC[C@@H](CCC(=O)N3CCCCC3)N2C1 | 0% | / | / | / | / | /
C[C@@H]1COC(Nc2ccc3ncnc(Nc4ccc(OCc5nccs5)c(Cl)c4)c3c2)=N1 | -3%[57.4 µM] | / | / | / | / | /
CC(C)CC(=O)/C=C/n1c(=S)oc2ccccc21 | 10% | 2.3µM* | ? | -11% | 3.3µM* | -106*
Cc1ccccc1OCC(=O)Nc1ccc2nc(SCC(=O)N3CCCC3)sc2c1 | -16% | 15µM* | / | / | 16µM* | /
CC(=O)N1C(=O)C2(C(C#N)=C(N)Oc3c2c(C)nn3-c2ccccc2)c2ccccc21 (stereo not drawn) | 6% | ? | -3% | -7% | 23µM* | 31
CCSc1nsc(NC(=O)Nc2ccccc2Cl)n1 | 0% | 15µM* | -18% | ? | ? | -78*
COc1cccc(-c2nnc(NC(=O)CCS(=O)(=O)c3ccc(C)cc3)o2)c1 | 16% | ? | -2% | 2% | ? | ?
O=C(NC1CCCCCC1)c1ccc2c(c1)sc1nc(-c3ccccc3)cn12 | -17% | 16µM* | / | / | 9.2µM* | /
COc1cccc(OC)c1/C(O)=C(\C#N)c1nc2ccccc2[nH]1 | -24% | 13µM* | -25% | 18µM* | ? | 27
CCOc1ccc(NS(=O)(=O)c2cc(NC(=O)c3cccc(C)c3)ccc2Cl)cc1 | ? | ? | 26µM* | ? | 16µM* | ?
SMILES | ALOX12 inh | TDP1 cell noCPT | HT1080 IDH1KD tx | HT1080NT lethal | TDP1 cell CPT | IL1B secr inh
CC1CN(C(=O)c2cccc(S(=O)(=O)N3CCN(c4ccccc4)CC3)c2)CC(C)O1 (stereo not drawn) | 165% | ? | 2% | 9% | 15µM* | 40
O=c1[nH]c(N/N=C/c2ccccc2)nc2ccccc12 | -3% | ? | 21% | -5% | -30% | 5
Cc1sc(NC(=O)C2=COCCO2)nc1-c1ccc(Cl)cc1 | -17% | 21µM* | -13% | -11% | ? | -5
COc1ccc(C=NNc2ccc([N+](=O)[O-])cc2S(=O)(=O)Nc2ccccc2C(=O)O)cc1OC | ? | -2% | 5% | 3% | 7% | 5
COC(=O)c1[nH]c2ccc(Cl)cc2c1NC(=O)CN1CCc2cc(OC)c(OC)cc2C1 | 13% | 21µM* | -23% | -25% | ? | -11
NC(=O)c1cc([N+](=O)[O-])c(Cl)cc1NCc1cccnc1 | 4% | ? | -6% | 4% | ? | -77*
Cc1noc(C)c1CN1CCCC(c2nccn2Cc2ccccc2)C1 (stereo not drawn) | 103% | / | / | / | / | /
CCN(c1ccccc1)S(=O)(=O)c1nnc(NC(=O)C2CCCCC2)s1 | -22% | -1% | / | / | 3% | /
Cn1c(=O)c2c(ncn2CC(=O)Nc2ccccc2Br)n(C)c1=O | -10% | / | / | / | / | /
Cc1ccc(-n2cc(CN3CCC(CO)(Cc4ccccc4)CC3)cn2)cc1 | -18% | / | / | / | / | /
Cn1cc(CN2CCCC(C(=O)c3cc(F)ccc3F)C2)c2ccccc21 (stereo not drawn) | -17% | 16µM* | ? | ? | ? | -71*
Fc1ccc(N2CCN(C3=Nc4cccc5cccc3c45)CC2)cc1 | -28% | 16µM* | ? | -25% | 26µM* | -52*
Cc1cc(C)nc(-n2nc(C)cc2NC(=O)CN2CCCC(C)C2)n1 (stereo not drawn) | 14% | ? | 2µM* | 1.3µM* | ? | -15
COc1ccc(NC(=O)c2ccc(-n3c(C)ccc3C)cc2)c(OC)c1 | 0% | ? | -22% | -4% | ? | -75*
Cc1cccc(C)c1Nc1c(-c2ccccn2)nc2ccc(Cl)cn12 | ? | ? | / | / | 6% | /
CCN1C(=O)C(=CC=CN(C)c2ccccc2)SC1=S | ? | ? | 11% | 10% | ? | -13

Screening data deposited in PubChem BioAssay by National Center for Advancing Translational Sciences (NCATS).
